# Laboratory results reported in the supplement of paper PMC6555819.
# Tests used:
# Assay in all cases: PBM binding z-score (relative to random genomic background probes); higher = stronger binding; sequences stand for … in GC…GCGATTGACAGCGTAGAATGAAGG
# [1] = tested on: FXR:RXRa (NR concentration 270 nM, RXRa partner concentration 90 nM)
# Outline: (§1)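 Random background probes are the reference for binding z-scores. These scores derive from regression-normalized fluorescence on custom Agilent 4×180K protein-binding microarrays incubated 1 h with ligand-free nuclear receptor dimers. Binding was detected with antibodies against each partner (one per run).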
# [2] = tested on: LXRa:RXRa (NR concentration 270 nM, RXRa partner concentration 90 nM)
# Outline: as §1
# [3] = tested on: LXRa homodimer (NR concentration 270 nM)
# Outline: as §1
# [4] = tested on: LXRb:RXRa (NR concentration 270 nM, RXRa partner concentration 90 nM)
# Outline: as §1
# [5] = tested on: LXRb homodimer (NR concentration 270 nM)
# Outline: as §1
# [6] = tested on: PPARa:RXRa (NR concentration 270 nM, RXRa partner concentration 90 nM)
# Outline: as §1
# [7] = tested on: PPARg:RXRa (NR concentration 180 nM, RXRa partner concentration 90 nM)
# Outline: as §1
# [8] = tested on: PPARg:RXRa 270nM:90nM, anti-RXR (NR concentration 270 nM, RXRa partner concentration 90 nM)
# Outline: as §1
# [9] = tested on: PPARg:RXRa 30nM:10nM, anti-RXR (NR concentration 30 nM, RXRa partner concentration 10 nM)
# Outline: as §1
# [10] = tested on: PPARg:RXRa 90nM:30nM, anti-RXR (NR concentration 90 nM, RXRa partner concentration 30 nM)
# Outline: as §1
# [11] = tested on: PPARg:RXRa DBDmut IVT, anti-RXR (DBD mutation: RXRa K156A/R161A, NR concentration 270 nM, RXRa partner concentration 90 nM)
# Outline: as §1
# [12] = tested on: PPARg:RXRa IVT, anti-PPARg (NR concentration 270 nM, RXRa partner concentration 90 nM)
# Outline: as §1
# [13] = tested on: PPARg DBDmut:RXRa IVT, anti-PPARg (DBD mutation: PPARg1 K132A/R137A, NR concentration 270 nM, RXRa partner concentration 90 nM)
# Outline: as §1
# [14] = tested on: PPARg DBDmut IVT, anti-PPARg (DBD mutation: PPARg1 K132A/R137A, NR concentration 270 nM)
# Outline: as §1
# [15] = tested on: PPARg homodimer (NR concentration 180 nM)
# Outline: as §1
# [16] = tested on: PXR:RXRa (NR concentration 270 nM, RXRa partner concentration 90 nM)
# Outline: as §1
# [17] = tested on: PXR homodimer (NR concentration 270 nM)
# Outline: as §1
# [18] = tested on: RARa:RXR (NR concentration 270 nM, RXRa partner concentration 90 nM)
# Outline: as §1
# [19] = tested on: RARa homodimer (NR concentration 270 nM)
# Outline: as §1
# [20] = tested on: RARb:RXRa (NR concentration 270 nM, RXRa partner concentration 90 nM)
# Outline: as §1
Sequence,PBM binding z-score [1],PBM binding z-score [2],PBM binding z-score [3],PBM binding z-score [4],PBM binding z-score [5],PBM binding z-score [6],PBM binding z-score [7],PBM binding z-score [8],PBM binding z-score [9],PBM binding z-score [10],PBM binding z-score [11],PBM binding z-score [12],PBM binding z-score [13],PBM binding z-score [14],PBM binding z-score [15],PBM binding z-score [16],PBM binding z-score [17],PBM binding z-score [18],PBM binding z-score [19],PBM binding z-score [20]
AATACAGGGTCATCGTAGGCTAGAGTACGCACAG,7.1,6.2,2.25,4.59,1.4,6,6.55,5.9,2.52,4.76,3.07,3.89,1.38,0.798,1.99,4.52,0.956,4.85,1.03,4.33
TAGCCTAGGACAGATCGGGCCAGTATACGCTATA,-1.33,-1.15,-0.706,-1.34,-0.794,-1.96,0.367,-0.842,-0.355,-0.623,-0.993,-0.151,-0.673,0.0562,-1.15,-0.732,-0.768,-0.695,-1.42,-0.928
ATGGAAAGGTCGAGGTGAGTATAGAGAAAGGGAA,4.15,3.47,0.547,2.81,0.956,4.69,3.21,4.02,1.44,2.83,0.536,2.48,1.74,0.527,1.67,2.55,1.05,3.1,1.32,4.07
CGAACTAGGTCAGAACCGGACAGTGAAGGATGAT,0.841,0.508,-0.0192,0.198,-0.379,2.72,4.56,4.31,1.5,3.4,7.36,7.01,0.829,-0.265,0.564,0.339,-0.0754,0.679,-0.208,2.85
CCTAGCAGGCGAATCTGGGTCACTCAAGGCTTGA,0.211,0.262,-0.449,0.236,-0.934,3.11,2.47,2.62,-0.139,1.64,4.47,5.39,-1.46,-1.28,0.225,0.221,-0.605,1.13,-0.282,0.812
TCTTGTTGGTCAAAGGTCACACACTCGAAATGCG,5.68,5.8,4.46,5.63,2.85,6.46,10.7,9.31,9.15,10,3.64,5.98,1.27,1.91,4.88,5.9,1.75,7.15,3.44,5.25
AGAATGAGGTTACCAAAGATCAGGGAGACGCTTG,2.11,6.33,-0.321,3.23,-0.156,3.38,2.8,2.92,1.02,2.15,3.87,3.22,1.19,0.476,0.567,1.53,0.0174,1.99,0.112,2.15
CCTATTAGTTGACCGTAAGGGCAACCGAAGCTCG,1.88,0.908,0.863,0.769,0.64,0.834,0.00382,0.48,-0.271,-0.155,0.0924,0.672,0.0839,-0.0421,1.63,0.919,0.939,1.35,1.56,1.91
GCTCGGAGCACAAGGTCAGAGCTTTGTCCGTAGA,1.22,1.42,-0.454,0.993,-1.38,2.34,0.273,1.03,-0.387,0.2,0.516,0.181,-1.55,-1.25,0.0109,1.7,-0.525,1.75,-1.06,2.63
AGAACAAGGGCACGCTGAGTTGATAGCAGAGTAG,0.401,0.296,-0.369,-0.0707,-0.878,1.38,1.28,0.671,0.364,0.255,3.07,2.72,0.166,0.443,0.00636,0.845,0.17,0.366,-0.312,2.51
CCTTACGGGTCACGAGGTTATAACACGACGAGCG,6.57,4.63,0.527,4.2,-0.0357,6.03,7.47,6.56,3.19,5.53,3.55,5.17,1.01,0.726,2.11,4.38,0.145,5.6,0.574,4.58
AGAATGAGGTTATACGTAGATCAGGGTAGAAAGT,2.27,1.96,0.00674,1.65,0.246,3.21,2.08,2.36,0.669,1.22,4.24,2.33,1.07,0.356,1.01,1.35,0.929,1.86,0.591,1.59
AGTCAAAGTTCAATAGGTAACGTAAGATTCAGCT,5.27,5.09,3.45,3.08,1.59,4.37,5.82,5.74,2.88,4.97,1.07,3.4,1.2,1.2,2.73,4.19,3.15,3.34,1.83,4.8
CCTTACGGGTCACGGACAGGTTATAGCATTTGGA,6.85,5.09,0.422,4.42,0.0189,6.01,6.38,6.56,3.37,5.44,3.87,4.87,1.03,2.15,5.94,4.82,0.261,6.3,2.04,4.37
CCAACTAGGTCAAGAGGTCAAAGTCCGCTTCCCG,6.96,6.55,6.26,5.47,1.76,6.42,9.41,7.99,6.27,8.1,8.09,8.02,4.07,5.47,8.09,6.37,2.79,8.12,3.13,5.34
CGAACTAGGTCATCGACAGGACAGTGAATAGTAA,3.83,2.6,0.8,2.02,-0.0443,4.87,8.03,6.6,3.86,5.7,8.14,8.42,4.29,4.27,2.79,1.76,0.984,2.53,2.3,3.88
TCGAGTAGGTTAGAGGCATTCAGAATGGCGTCGA,0.0736,-0.18,-0.53,-0.336,-1.72,0.422,1.22,2.66,1.4,2.27,1.65,0.965,-0.829,-0.771,0.087,-0.51,-0.852,-0.767,-0.955,0.0217
TCGAGTAGGTTACCAATGGGGCATTGAGCTTTCT,0.162,1.38,-0.99,0.479,-1.11,0.992,0.256,1.26,1.03,1.16,3.4,2.69,-0.293,-0.233,-0.0976,0.039,-0.707,0.00376,-0.988,0.917
GCTTTTAGTTGAAAGGGCAACCGAATGATTCTCG,0.288,0.561,-0.0833,0.53,0.106,2.2,2.24,4.03,1.85,3.97,0.524,0.732,0.316,0.582,0.658,0.695,-0.255,0.953,-0.0621,2.16
CGTCCAAGTTCAAGGTAACGTAACAGAAAGCAGC,2.88,2.37,0.562,1.53,0.319,2.68,1.17,1.4,0.382,1.04,0.65,0.654,0.76,0.315,1.63,2.73,1.61,1.95,0.657,3.36
TTACCAAGGTGAAATGTCGTTGATGCACGCCTTG,0.891,0.622,-0.432,0.388,-0.436,2.35,2.41,3.4,1.94,3.36,2.04,2.84,0.312,0.465,0.892,0.271,-0.455,0.706,-0.394,1.44
ATACTAAGGTGATCGTGAGGTCGTTGATACTAAC,2.4,2,0.85,1.55,0.314,2.07,0.615,0.774,0.762,0.566,1.4,1.73,0.74,1.39,1.65,3.74,1.93,2.88,0.716,1.77
ATCTCTAGGCAACAAGTTCAGTGAAAGAGAGGAC,0.0391,0.175,-0.0655,0.139,0.432,0.498,0.668,1.15,0.633,1.09,0.952,0.456,0.856,0.154,0.297,0.875,1.52,0.335,0.376,1.32
TCGAGTAGGTTACCAATGGGGCACTCAGCTTTCT,-0.431,0.466,-1.03,0.379,-0.732,0.966,0.351,1.39,1.09,1.15,3.78,3.08,-0.534,0.223,-0.453,0.0109,-0.848,0.158,-0.688,0.948
TCGAGTAGGTTTGGGGCATTCAGAATGGCGTCGA,-0.5,-0.529,-0.289,0.316,-0.295,0.0771,-0.558,0.475,0.701,0.598,0.667,-0.179,-0.869,-0.587,-0.00492,-0.143,-0.414,-0.156,-0.479,-0.00663
CGAACGAGGGCATGAGTAGATAGCAAATGCCGAT,0.0959,0.081,-0.748,-0.189,-1.08,0.99,1.4,0.988,0.168,0.198,2.5,2.07,-0.283,0.0377,0.101,0.0706,-0.112,0.0192,-0.164,1.85
GCGACTGGGGCAAAGCAGGTTACCTTAAGGTTGG,0.232,0.16,-0.422,0.247,-0.607,1.31,0.947,1.35,-0.661,0.437,4.98,3.47,-0.487,-1.22,-0.599,0.288,-0.563,0.523,-0.791,0.877
TAGCCTCGGTCATGGGCCAGTATACCACGCGAAC,0.333,0.687,0.0533,-0.073,-0.572,0.143,0.374,0.188,-0.674,-0.0831,-0.58,0.53,-0.301,-1,-0.0918,-0.176,-0.497,0.0375,-0.653,2.42
CGTCGAAGGTCAAAGGTCAGTGAAGAGATGACGG,8.44,6.95,3.31,6.62,1.89,7.42,10.4,8.74,7.87,8.95,3.46,5.8,1.49,1.99,5.11,7.05,1.1,8.65,2.42,5.92
